Screen size: about 330,000 compounds; about 10,000 (3%) were called active. Many of the other results were omitted from the sample, so actives are more common in it than they were. Unmarked numbers belong to inactive results.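 How the source made its calls: active means inhibition of at least 50% at 8 µM in the primary screen; inactive means the rest.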

In the experiment the target is Protein Mdm4 (Homo sapiens) + E3 ubiquitin-protein ligase Mdm2 (Homo sapiens) (UniProt O15151+Q00987). Briefly: disruptors of Mdm2/MdmX RING complex – cell-based, luminescence, split luciferase, SaOS-2, uHTS, primary screen (AID 485346). The following applies: SaOS-2 split-luciferase Mdm2/MdmX complementation, at 8 µM, stronger effect = higher value.
Protein Mdm4 (Homo sapiens) + E3 ubiquitin-protein ligase Mdm2 (Homo sapiens), sequence (O15151 whole entry, looked up): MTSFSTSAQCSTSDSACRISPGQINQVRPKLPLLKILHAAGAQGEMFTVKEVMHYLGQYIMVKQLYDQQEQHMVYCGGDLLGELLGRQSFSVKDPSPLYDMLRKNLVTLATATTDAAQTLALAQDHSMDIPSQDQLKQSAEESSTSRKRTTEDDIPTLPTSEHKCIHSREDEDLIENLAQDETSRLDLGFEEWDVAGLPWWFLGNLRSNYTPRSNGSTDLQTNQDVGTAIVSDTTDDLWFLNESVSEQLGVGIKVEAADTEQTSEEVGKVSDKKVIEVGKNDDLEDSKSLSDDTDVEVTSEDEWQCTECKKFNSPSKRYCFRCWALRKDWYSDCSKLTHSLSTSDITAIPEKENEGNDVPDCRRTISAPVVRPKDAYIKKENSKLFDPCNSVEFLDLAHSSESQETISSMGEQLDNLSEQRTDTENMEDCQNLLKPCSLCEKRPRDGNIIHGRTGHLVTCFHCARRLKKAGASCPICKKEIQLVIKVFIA
Protein Mdm4 (Homo sapiens) + E3 ubiquitin-protein ligase Mdm2 (Homo sapiens), sequence (Q00987 whole entry, looked up): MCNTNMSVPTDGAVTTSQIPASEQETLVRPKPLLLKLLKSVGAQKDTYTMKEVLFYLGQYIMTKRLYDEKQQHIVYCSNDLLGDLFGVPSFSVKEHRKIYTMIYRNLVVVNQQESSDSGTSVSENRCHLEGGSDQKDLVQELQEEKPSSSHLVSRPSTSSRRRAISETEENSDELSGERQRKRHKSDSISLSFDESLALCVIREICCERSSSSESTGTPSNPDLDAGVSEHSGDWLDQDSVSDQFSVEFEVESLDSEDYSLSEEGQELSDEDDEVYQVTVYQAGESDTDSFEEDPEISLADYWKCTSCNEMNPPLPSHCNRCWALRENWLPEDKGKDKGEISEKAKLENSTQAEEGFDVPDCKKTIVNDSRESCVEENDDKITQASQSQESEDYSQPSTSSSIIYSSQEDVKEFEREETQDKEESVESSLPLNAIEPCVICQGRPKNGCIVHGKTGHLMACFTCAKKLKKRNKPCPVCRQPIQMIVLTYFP
As to `O=C(CSc1nc2ccccc2[nH]1)Nc1nc(-c2ccccc2)c(-c2ccccc2)o1`, the inhibition is 13.9%.

`CC(C)Nc1ncnc2c1nnn2Cc1ccccc1`: the inhibition was -2.35%.

Take `Cc1cc(C)n2nc(C(=O)OCC(=O)N(CCC#N)c3ccc(F)cc3)nc2n1`: the inhibition was 11.4%.

`Cc1c(NS(=O)(=O)c2cc(C(=O)NCCc3ccc(F)cc3)cc(Cl)c2Cl)c(=O)n(-c2ccccc2)n1C`: the inhibition is 1.11%.

With `CC(Nc1nc(N2CCOCC2)nc2ccccc12)c1ccccc1` (stereo not given), the inhibition is -0.119%.

Take `CC1CCN(CCCNC(=O)CN2C(=O)CSc3ccc(S(=O)(=O)N4CCCCC4)cc32)CC1`: the inhibition is 13%.

For the compound `O=C(NCCCN1CCOCC1)c1ccc2c(c1)N(Cc1cccc(F)c1)C(=O)c1ccccc1S2`, the inhibition is 13.8%.

For `CC[C@]1(C(=O)OC)[C@H]2C(=O)N(C)C(=O)[C@H]2[C@H]2CN(C)C(=NCc3ccccc3)N21`, the inhibition is 15.5%.

With `Cc1ccc(S(=O)(=O)c2nnn3c2nc(N2CCN(c4ccccn4)CC2)c2ccccc23)cc1`, the inhibition is 10.2%.

Consider `CCCn1c(C)cc(-c2csc(NC(=O)CCc3nc4ccccc4c(=O)[nH]3)n2)c1C`, for which the inhibition was 13.7%.

On to `C/C=C/C=C/C(=O)O`, for which the inhibition is 19.9%.

Consider `CCCCn1c(N)c(N(CCOC)C(=O)CSCC(=O)Nc2cccc(C)c2)c(=O)[nH]c1=O`, for which the inhibition is -8.54%.

With `N#C/C(=C\c1ccccc1)c1n[nH]c(Cn2cncn2)n1`, the inhibition is -1.38%.

On to `C=CCOc1ccc(/C=C2\SC(=S)N(CCC(=O)O)C2=O)cc1`, for which the inhibition is 42%.

On to `CCc1ccc(NC(=O)N2CCc3ccccc3C2)cc1`, for which the inhibition is -51.8%.

In the case of `Cc1noc(C)c1C(=O)NCC1COc2ccccc2O1` (stereo not given), the inhibition is 26.4%.

Take `Cc1ccc(-c2cn3cc(C)ccc3n2)cc1`: the inhibition is 89.4% (active).

On to `CCOc1cc(/C=N/NC(=O)c2cc(-c3ccccc3)nc3ccccc23)ccc1O`, for which the inhibition was -10.1%.

Turning to `CC(C)OCCCNC(=O)CN1C(=O)/C(=C/c2ccccc2F)Oc2ccccc21`, the inhibition is 13.4%.

For `O=C(/C=C/c1ccccc1)Nc1nnc(SCC(=O)c2ccc3ccccc3c2)s1`, the inhibition was 69.7% (active).

For `Cc1cccc(CS(=O)(=O)c2ncc(Cl)c(C(=O)Nc3ccc(F)cc3)n2)c1`, the inhibition is 82.1% (active).

Regarding `O=C(Nc1ccc2c(c1)OCO2)C1CC1(Cl)Cl` (stereo not given), the inhibition was 18%.

As for `CC(Oc1ccc2c(-c3ccccc3)cc(=O)oc2c1)C(=O)NC(Cc1c[nH]c2ccccc12)C(=O)O` (stereo not given), the inhibition is 15.6%.

Turning to `N#Cc1c(N)nc2c3c(sc(=N)c2c1N)NC(=O)CC3c1ccccc1Cl` (stereo not given), the inhibition is 68.7% (active).

As to `CCC(CO)Oc1cc(NCc2ccccc2)c2ncn(C3CCCC3)c2c1` (stereo not given), the inhibition was 7.28%.

Consider `COc1cccc(/C=N/Nc2ccc(Cl)nn2)c1`, for which the inhibition was -64.5%.

Take `Cc1ccc(S(=O)(=O)Nc2ccc(F)c(S(=O)(=O)N3CCOCC3)c2)cc1`: the inhibition is 29.4%.

As to `CC[C@]1(O)C[C@@H]2CN(CCc3c([nH]c4ccccc34)[C@@](C(=O)OC)(c3cc4c(cc3OC)N(C)[C@H]3[C@@](O)(C(=O)OC)[C@H](OC(C)=O)[C@]5(CC)C=CCN6CC[C@]43[C@@H]65)C2)C1`, the inhibition was 85.9% (active).

In the case of `CC(=O)Nc1ccc(S(=O)(=O)Nc2cc(C)cn(Cc3ccc(C)cc3)c2=O)cc1`, the inhibition is 17.7%.

With `O=C(NCCc1ccc(F)cc1)c1ccc(S(=O)(=O)N2CCCCC2)cc1`, the inhibition was 0.124%.

As a reminder, the inhibition is the change of the read-out against control, counted positive when it falls.
